Inconclusive results are not listed. Where a call stands in place of a potency, no number is given. Unmarked numbers belong to inactive results. The source made the active and inactive calls. The call rests on the fitted dose curve; in most records, active means well fitted activation curve with a large enough effect in the repeat runs; inconclusive means weak or mixed curves; inactive means no such curve, though single readings can be large or run the other way.
Biological target: Aryl hydrocarbon receptor (Homo sapiens) (UniProt P35869)
Sequence (P35869 whole entry, looked up): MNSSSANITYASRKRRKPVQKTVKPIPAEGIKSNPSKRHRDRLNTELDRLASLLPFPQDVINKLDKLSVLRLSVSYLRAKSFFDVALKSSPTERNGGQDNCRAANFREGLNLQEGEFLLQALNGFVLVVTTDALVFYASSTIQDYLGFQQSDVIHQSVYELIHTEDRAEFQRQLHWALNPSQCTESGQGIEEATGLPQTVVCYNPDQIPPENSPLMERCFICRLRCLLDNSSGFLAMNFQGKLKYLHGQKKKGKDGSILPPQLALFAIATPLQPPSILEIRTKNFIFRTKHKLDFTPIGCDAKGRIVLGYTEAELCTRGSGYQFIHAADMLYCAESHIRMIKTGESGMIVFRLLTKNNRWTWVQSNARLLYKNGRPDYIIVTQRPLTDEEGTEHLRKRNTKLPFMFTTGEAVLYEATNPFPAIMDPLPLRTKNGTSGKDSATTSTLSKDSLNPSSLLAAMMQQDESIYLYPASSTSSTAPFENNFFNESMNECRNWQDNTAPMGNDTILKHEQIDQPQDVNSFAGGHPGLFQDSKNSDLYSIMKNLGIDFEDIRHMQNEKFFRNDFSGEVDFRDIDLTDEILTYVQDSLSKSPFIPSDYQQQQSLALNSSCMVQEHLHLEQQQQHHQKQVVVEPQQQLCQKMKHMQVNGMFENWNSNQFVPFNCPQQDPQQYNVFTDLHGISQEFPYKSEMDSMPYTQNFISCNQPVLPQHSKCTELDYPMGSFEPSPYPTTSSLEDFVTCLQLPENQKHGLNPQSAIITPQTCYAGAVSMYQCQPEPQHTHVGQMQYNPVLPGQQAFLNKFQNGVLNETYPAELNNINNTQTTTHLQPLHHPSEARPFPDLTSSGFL
Test: qHTS assay to identify small molecule that activate the aryl hydrocarbon receptor (AhR) signaling pathway (AID 743085);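 further: HG2L7.5c1 human HepG2 liver cells with stably integrated DRE-driven firefly reporter; nearly all actives have a fitted effect of over 15% in size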
Settings: HepG2 AhR-luc (HG2L7.5c1), luciferase, 24 h; series mostly up to 70.3 µM
Text: U.S. Tox21 Program National Center for Advancing Translational Sciences [NCATS] NIH Chemical Genomics Center [NCGC] U.S. Environmental Protection Agency [EPA] National Institutes of Environmental Health Sciences [NIEHS] National Toxicology Program [NTP] U.S. Food and Drug Administration [FDA] Tox21 Assay overview: The Aryl hydrocarbon Receptor (AhR), a member of the family of basic helix-loop-helix transcription factors, is crucial to adaptive responses to environmental changes. AhR mediates cellular responses to environmental pollutants such as aromatic hydrocarbons through induction of phase I and II enzymes but also interacts with other nuclear receptor signaling pathways. A cell based HepG2-AhR-luc assay (HG2L7.5c1 cell line, developed by Dr. Michael S. Denison, University of California at Davis, was used to assess the activation of AhR. HepG2 (human hepatocellular carcinoma) cells were stably transfected with an Ah receptor-responsive firefly luciferase reporter gene plasmid containing 20 dioxin responsive elements and luciferase reporter gene. Increased luciferase activity can be used to identify the compounds that induce AhR activation.
Tox21 Assay Protocol Summary: 4000 cells in 5 uL/well were dispensed into white wall/solid bottom 1536-well plates using a Multidrop Combi (Thermo Fisher Scientific Inc., Waltham, MA) dispenser. After the assay plates were incubated at 37C for 5 h, 23 nL of compound or DMSO vehicle was transferred to the assay plates by a pintool station (Kalypsys, San Diego, CA). The plates were incubated at 37C for 24 hr. After 1 ul/well of CellTiter-Fluor reagent (Promega, Madison, WI) was added into the assay plates using a Flying Reagent Dispenser (FRD) (Aurora Discovery, CA), the assay plates were incubated at 37C for 30 min. The fluorescence intensity in the plates was measured using a ViewLux plate reader (PerkinElmer, Shelton, CT), followed by the addition of 4 uL of ONE-Glo Luciferase Assay reagent (Promega) using an FRD (Aurora Discovery). After the assay plates were incubated at room temperature for 30 min, luminescence intensity was measured using a ViewLux plate reader (Perkin Elmer).

Structure (SMILES) | Potency | activation
Nc1cc(C(Cl)=C(Cl)Cl)c(S(N)(=O)=O)cc1S(N)(=O)=O | inactive | 
NC(CS)C(=O)O (stereo not given) | inactive | 
Nc1[nH]c(=O)ncc1F | inactive | 
N[C@@H](CS)C(=O)O | inactive | 
C=CCSCC1Nc2cc(Cl)c(S(N)(=O)=O)cc2S(=O)(=O)N1 (stereo not given) | inactive | 
NC1CCN(c2cccc(Cl)n2)CC1 | inactive | 
CCCCCCCCCCC1CO1 (stereo not given) | inactive | 
CC/C=C\CCCCO | inactive | 
CCCCCC[C@@H](CCC)C(=O)O | inactive | 
CCCCCCCCCCCCCCCCCC(=O)OCCCCCCCCCCCCCC(C)C | inactive | 
CCCCCCCCN(C)CCCCCCCC | inactive | 
C=C(C)[C@H]1CC=C(C)CC1 | inactive | 
C/C=C1\C(=O)C[C@H]2[C@@H]3CCC4=CC(=O)CC[C@]4(C)[C@H]3CC[C@]12C | inactive | 
CCn1cc(C(=O)O)c(=O)c2cc(F)c(N3CCN(C)CC3)cc21 | inactive | 
O=[N+]([O-])c1ccc(CCO)cc1 | inactive | 
C=CC(=O)OCCCCCC | inactive | 
Cc1cc(C)cc(OCC2CNC(=O)O2)c1 (stereo not given) | inactive | 
CC(C)(C)C(=O)/C=C/c1ccc(Cl)cc1 | inactive | 
C=C(C)C1CC=C(C)C(O)C1 (stereo not given) | inactive | 
CN(C)C(=O)C(CCN1CCC(O)(c2ccc(Cl)cc2)CC1)(c1ccccc1)c1ccccc1 | inactive | 

Structure (SMILES) | Potency | activation
O=C(O)c1ccc[n+]([O-])c1 | inactive | 
C#CC(C)(O)CC(C)C (stereo not given) | inactive | 
CCN1CCCC(OC(=O)C(c2ccccc2)c2ccccc2)C1 (stereo not given) | inactive | 
Nc1nc2c(ncn2CCC(CO)CO)c(=O)[nH]1 | inactive | 
C=C[Si](OC)(OC)OC | inactive | 
CCCCCCC(=O)OCC | inactive | 
NC(=O)c1ncn([C@@H]2O[C@H](CO)[C@@H](O)[C@H]2O)c1N | inactive | 
CC(C)(C)OC(=O)N1C[C@@H](F)C[C@H]1C(=O)O | inactive | 
C=C(C)C(=O)NCCCN(C)C | inactive | 
C#CC(O)C(CC)CCCC (stereo not given) | inactive | 
COc1ccc(COC=O)cc1 | inactive | 
O=C(O)C(O)[C@H](O)[C@@H](O)[C@H](O)[C@H](O)CO (stereo not given in full) | inactive | 
CCCc1ccc(N)cc1 | inactive | 
NC(=O)c1ncn([C@@H]2O[C@H](CO)[C@@H](O)[C@H]2O)c1O | inactive | 
Cc1ccccc1Br | inactive | 
CCCCCCC(CCCCCCCCCCC(=O)OCC(COC(C)=O)OC(C)=O)OC(C)=O (stereo not given) | inactive | 
NC(=S)Nc1cccc2ccccc12 |  | 0.499% [at 8.47 µM]
C[N+](C)(C)CC[N+]1(C)Cc2c(Cl)c(Cl)c(Cl)c(Cl)c2C1 | inactive | 
OCC(O)[C@@H](O)[C@H](O)[C@H](O)CO[C@H]1O[C@H](CO)[C@@H](O)[C@H](O)[C@H]1O (stereo not given in full) | inactive | 
CCCCCCCCCCCCCCCCCCOCC(O)CO (stereo not given) | inactive | 

Reference: PubChem BioAssay (Tox21)
